An excerpt weighted towards active compounds, which were near 4.5% of everything screened.
hcDAF12 agonist = activates DAF-12 receptor from parasite H. contortus; HEK293 hcDAF-12 lit1-tk-luc reporter, luminescence; 0% DMSO, 100% Δ7-dafachronic acid; activation, % at 6.8 µM; hit rate 1.4% among 370,000; AID 652067;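 active = activation above the mean of all tested compounds plus 3 SD, cut at about 5.5% in these data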;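 also: 100% = response to 3 µM Δ7-dafachronic acid high control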
FXN GAA850 act = frataxin GAA850 promoter activation | HEK293 lucGAA850 FXN promoter luciferase reporter, 24 h; percent of 10 µM SAHA response | activation, % at 6 µM | hit rate 0.56% among 360,000 | AID 540364;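 active = activation above the average of all compounds screened plus 3 SD, cutoff fixed separately per campaign, cut at about 7.5% in these data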;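 also: 0% = DMSO wells and 100% = 10 µM SAHA wells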
DAX1 inh-1 = inhibits human nuclear receptor DAX1; HEK293 Gal4-DAX1 luciferase reporter, luminescence; P51843; hit rate 0.99% among 340,000; inhibition, % at 6.75 µM;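 active = inhibition above the mean over all tested compounds plus 3 SD, cut at about 4.2% in these data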;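 also: 0% = DAX1-transfected cells with DMSO and 100% = empty-vector control cells with DMSO; inhibition shows as a rise in luminescence from relieved DAX1 repression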
Target sequence (P51843 207-470 limits assumed): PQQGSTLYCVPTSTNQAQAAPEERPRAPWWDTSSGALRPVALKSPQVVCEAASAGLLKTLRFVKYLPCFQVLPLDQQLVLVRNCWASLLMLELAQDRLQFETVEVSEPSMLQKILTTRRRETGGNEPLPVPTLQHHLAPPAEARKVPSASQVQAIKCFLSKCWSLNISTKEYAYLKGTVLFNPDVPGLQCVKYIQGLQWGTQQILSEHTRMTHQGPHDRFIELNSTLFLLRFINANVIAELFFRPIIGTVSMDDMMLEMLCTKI
ssDAF12 agonist = activates DAF-12 receptor from parasite S. stercoralis; HEK293 ssDAF-12/GRIP1 lit1-tk-luc reporter, luminescence; % of 3 µM dafachronic acid response; activation, % at 6.8 µM; hit rate 1% among 370,000;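 active = activation above the mean over all tested compounds plus 3 SD, cut at about 0.9% in these data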;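 also: 0% = DMSO-only wells and 100% = 3 µM delta7-dafachronic acid wells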
hgDAF-12 ag = hgDAF-12 agonism, primary luciferase screen. HEK293 GAL4-hgDAF12 UAS-luciferase reporter, agonist luminescence; normalized to butyrate control. activation, % at 6.8 µM. hit rate 1.8% among 370,000;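 active = activation above a cutoff set at the mean of all screened compounds plus 3 SD, cut at about 10% in these data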;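 also: 0% = DMSO wells and 100% = sodium butyrate wells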
DAX1 inh-2 = inhibitors of DAX1 repression of SF-1 activated StAR promoter; HEK293T StAR-luciferase reporter, SF-1/DAX-1 repression relief; inhibition, % at 6.8 µM; hit rate 1.1% among 370,000;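 active = inhibition above the mean over all tested compounds plus 3 SD, cut at about 3.6% in these data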;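 also: 0% = DAX-1 cells with DMSO and 100% = cells lacking DAX-1 with DMSO; higher inhibition means more luminescence from relief of DAX-1 repression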
LXR ag = activates human LXR-beta, counter-screen for hcDAF-12 agonists; HEK293 Gal4-LXR tk-luc reporter, luminescence, 24 h; normalized: DMSO 0%, positive control 100%; 3,400 tested, under 10 active; shares compounds with hcDAF12 agonist; activation, % at 6.8 µM;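 active = mean percent activation of the reporter above a cutoff set as the average over tested compounds plus their standard deviation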
hcDAF12 ag = confirmation of H. contortus DAF-12 agonists | shares compounds with hcDAF12 agonist | hit rate 61% among 3,400 | activation, % at 6.8 µM | HEK293 hcDAF-12 lit1-tk-luc reporter, luminescence; % of Δ7-dafachronic acid response;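 active = mean activation across triplicate tests above the threshold derived from the earlier primary screen, cut at about 5.5% in these data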;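 also: 0% = DMSO only wells and 100% = 3 µM Δ7-dafachronic acid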
hgDAF12 ag = hgDAF-12 agonism, confirmation assay; shares compounds with hgDAF-12 ag; activation, % at 6.8 µM; HEK293 GAL4-hgDAF12 luciferase reporter, agonist mode; percent of butyrate response; hit rate 80% among 3,300;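 active = mean activation over triplicate wells above the hit cutoff derived from the earlier primary screen, cut at about 11% in these data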;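 also: 0% = DMSO low control and 100% = 2 mM sodium butyrate high control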
LXR ag 2 = activates human LXR-beta, counter-screen for DAF-12 agonists; AID 743051; HEK293 Gal4-LXR luciferase reporter, 24 h; shares compounds with hgDAF-12 ag; activation, % at 6.8 µM; 3,300 tested, under 10 active;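 active = mean activation of the triplicate above a set limit carried over from the primary screen, none filed active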
* hit, by the source's call; / = no result given.

SMILES | hcDAF12 agonist | FXN GAA850 act | DAX1 inh-1 | ssDAF12 agonist | hgDAF-12 ag | DAX1 inh-2 | hgDAF12 ag | LXR ag 2 | others
CC1(C)CN=C(NCc2ccccc2)S1 | -1 | 2 | 1 | -1 | 0 | 0 | / | /
O=C(NC(Cc1ccccc1)P(=O)(O)Oc1ccccc1)OCc1ccccc1 (stereo unspecified) | -1 | / | / | -1 | -3 | 0 | / | /
CC12CC[C@H]3[C@@H](CCC4(O)C[C@H](O)CCC34/C=N/NC(=O)c3ccccc3O)C1(O)CCC2C1=CC(=O)OC1 (stereo partly specified) | 17* | 0 | 1 | 1 | -3 | 1 | / | / | LXR ag=0;hcDAF12 ag=6.8*
Cc1cc(/C=C2\C(=O)NC(=O)N(c3ccc(Br)cc3)C2=O)c(C)n1C | 7.1* | 2 | 0 | -1 | -1 | 0 | / | / | LXR ag=0;hcDAF12 ag=-1
COc1ccc(-n2nc(C(=O)NCC(=O)N3CCC4(CC3)OCCO4)c3ccccc3c2=O)cc1Cl | 6.6* | 4 | 3 | 1 | 14* | 1 | 12* | 0 | LXR ag=0;hcDAF12 ag=4
Cc1ccc(-c2nc(N3CCOCC3)s[n+]2-c2ccccc2)cc1 | 12* | 5 | 1 | 1.5* | 15* | 4.0* | 8 | 1 | LXR ag=1;hcDAF12 ag=5
CC(C)C(CN1CCC(C)(c2cccc(O)c2)[C@@H](C)C1)NC(=O)C1Cc2ccc(O)cc2CN1 (stereo partly specified) | 0 | / | / | -1 | 4 | 0 | / | /
COc1cc(C=C2C(=O)NC(=O)NC2=O)ccc1OCc1ccc([N+](=O)[O-])cc1 | 3 | 6 | 2 | -1 | 13* | 2 | / | /
CN1CC[C@@H]2CN[C@H](c3ccccc3Br)C[C@@H]21 | 0 | / | / | -1 | 6 | 2 | / | /
CC(NC(=O)N1CC1(C)C)c1ccccc1 (stereo unspecified) | 0 | -1 | 0 | -1 | 1 | 0 | / | /
COc1ccc(-c2nn(CCC#N)cc2C(=O)Nc2ccccc2Br)cc1 | -1 | 1 | -2 | -2 | 0 | 0 | / | /
COc1ccc(CN2Cc3cc(-c4ccc(OC)cc4)ccc3-n3nncc3C2)cc1 | 2 | / | / | -1 | 14* | -2 | 3 | 0
Clc1ccc2sc(C3CCNCC3)nc2c1 | 2 | 6 | 2 | 0 | 16* | 1 | 8 | 0
Clc1ccc([C@H]2CC3CCC2N3)cn1 (stereo partly specified) | 2 | / | / | -1 | 2 | 0 | / | /
COc1ccccc1/C=N/N=C(/N)N[N+](=O)[O-] | 0 | 3 | 0 | -2 | 16* | 0 | 1 | 0
Cc1ccc(/C=C2\C(=O)NC(=S)N(c3ccc(F)cc3)C2=O)s1 | 4 | 2 | 0 | 0 | 7 | 4.0* | / | /
CCOc1ccc(N2C(=O)NC(=O)/C(=C\c3cc(OC)c(OC)cc3[N+](=O)[O-])C2=O)cc1 | / | 1 | -1 | / | / | / | / | /
NC(Cc1nc2ccccc2[nH]1)c1ccc(Cl)cc1 (stereo unspecified) | 5 | 3 | 3 | 1 | 14* | 3 | 15* | 0
COc1c(C)cc(C(=O)C2CCCN(C3CCOCC3)C2)cc1C (stereo unspecified) | 1 | 0 | 1 | -1 | -3 | 3 | / | /
CCN(C)C(C)Cc1cccc(C(F)(F)F)c1 (stereo unspecified) | 0 | / | / | -1 | 0 | 1 | / | /
O=C(O)c1cc2ccccc2n1C1CCN(Cc2ccccc2)CC1 | -3 | / | / | -1 | 2 | -1 | / | /
Cc1cccc(-n2c(C)nc3ccc(Cl)cc3c2=O)c1 | 0 | 2 | 0 | -1 | -1 | 0 | / | /
O=C1NC(=O)[C@]2(Cc3ccccc3N3CCN(c4ccccc4)CC32)C(=O)N1c1ccccc1 (stereo partly specified) | 7.6* | 2 | 1 | 1.8* | 8 | 1 | / | / | LXR ag=0;hcDAF12 ag=0

From PubChem
